# Screening results: PubChem, National Center for Advancing Translational Sciences (NCATS)
# The list is not random: actives were taken first. Their share in the collection is about 12%.
# G9a inh – qHTS Assay for Inhibitors of Histone Lysine Methyltransferase G9a; Histone-lysine N-methyltransferase EHMT2 (Homo sapiens), Q96KQ7; 8.8% of 350,000 active; Potency, µM (top dose mostly 102 µM), for inactives: at the top dose activity, negative = inhibition, actives largely listed as inhibitors; G9a H3K9 monomethylation, AlphaScreen, 2 h; also: % is scaled to controls: 0 for no effect and ±100 for the full control effect; nearly all actives have a fitted effect of over 75% in size
#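 Signal arises when biotinylated H3K9 peptide, once monomethylated, bridges streptavidin donor and antibody-captured acceptor beads. Enzyme at 20 nM was preincubated 15 min with test compounds; peptide 500 nM and SAM 20 uM then reacted for 2 h.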
# BAZ2B inh – qHTS Assay for Inhibitors of BAZ2B. 4.4% of 360,000 active. Potency, µM (series often up to 114 µM), for inactives: at the top dose activity change, negative = inhibition, most hits filed as inhibitors. AlphaScreen BAZ2B-H3K14Ac peptide displacement; also: % is scaled to controls: 0 for no effect and ±100 for the full control effect; nearly all actives have a fitted effect of over 60% in size
#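 In this displacement format the biotinylated H3(5-23) peptide acetylated at Lys14 serves as ligand at 50 nM, with BAZ2B at 50 nM in PBS pH 7.4 containing 0.01% Tween-20. Donor and acceptor beads are 10 ug/mL final.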
# JMJD2A Tudor inh – qHTS Assay for Inhibitors of JMJD2A-Tudor Domain; Lysine-specific demethylase 4A (Homo sapiens), O75164; AlphaScreen JMJD2A-Tudor / H3K4me3 peptide binding; Potency, µM (doses to about 114 µM), without a hit: top-dose activity change, negative = inhibition, usual class: inhibitors; 4.4% of 390,000 active; also: % is scaled to controls: 0 for no effect and ±100 for the full control effect; nearly all actives have a fitted effect of over 50% in size
# Sfp PPTase inh – qHTS Assay for Inhibitors of Bacillus subtilis Sfp phosphopantetheinyl transferase (PPTase) | 4'-phosphopantetheinyl transferase ffp (Bacillus subtilis), Q9F4F7 | Biochemical Sfp PPTase activity, qHTS | Potency, µM, inactives show largest response in the series, negative = inhibition, most hits filed as inhibitors | 3.5% of 310,000 active | AID 1490, 2009;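 also: the enzyme is Sfp with the accession as filed and its product quenches rhodamine fluorescence; 0% = enzyme reaction without inhibitor and -100% = no enzyme wells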
#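 Sfp 15 nM + cpd, 15 min RT; start w/ rhodamine-CoA 5 uM, BHQ-2-YbbR 12.5 uM (final); 50 mM Hepes pH 7.6, 10 mM MgCl2, 0.01% NP-40, 0.01% BSA; read 525/598 nm at 0 and 30 min.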
# HP1b binding inh – HTS for Inhibitors of HP1-beta Chromodomain Interactions with Methylated Histone Tails | AlphaScreen HP1-beta / biotin-H3K9me3 peptide binding | Chromobox protein homolog 1 (Homo sapiens), P83916 | Potency, µM (top dose mostly 114 µM), for the others: top-dose activity change, negative = inhibition, actives largely listed as inhibitors | 0.56% of 390,000 active; also: nearly all actives have a fitted effect of over 70% in size
#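 HP1-beta protein (50 nM final) preincubated 30 min at room temperature with biotinylated H3(1-18)K9me3 peptide (50 nM) in PBS pH 7.4, 0.01% Tween-20, then compound added for 30 min. AlphaScreen streptavidin donor/nickel chelate acceptor beads (10 ug/mL final), 30 min dark, luminescence read.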
# The depositor's hits bear a star; i = inactive; ? = inconclusive; . = no result shown; ! = not confirmed by another sample; [ ] = another dose, or the depositor's remark. Calls follow the shape of the dose curve; as a rule, active = well fitted curve in the direction sought with a large enough effect; inconclusive = small, poorly fitted or top-dose-only effect, or another doubt; inactive = no such curve, though single readings can be large; an effect the other way counts as inactive or inconclusive. Potency is read from the fitted curve at half-maximal effect.
SMILES,G9a inh,BAZ2B inh,JMJD2A Tudor inh,Sfp PPTase inh,HP1b binding inh
CCCCCn1c(=O)c2ccccc2n2c(=S)[nH]nc12,1.41µM*,-33.2%,6.31µM*,56.2µM*,0.2%
O=C(Nc1ccc2oc(-c3ccc4ccccc4c3)nc2c1)c1ccccc1F,-7.3%[59 µM],-8.1%,-6.3%,.,29.0%
COc1cc([C@@H]2c3cc4c(cc3[C@@H](O[C@@H]3O[C@H]5CO[C@@H](C)O[C@@H]5[C@@H](O)[C@H]3O)[C@@H]3COC(=O)[C@@H]23)OCO4)cc(OC)c1O,.,.,.,89.1µM*,.
CC(=O)N1N=C(c2ccc(NS(C)(=O)=O)cc2)CC1c1ccc2nccnc2c1 (stereo not drawn),-3.6%,-15.0%,0.7%,14.1%,45.6%
O=C(OCc1cc2ccccc2[nH]c1=O)c1ccco1,-0.6%[12.7 µM],1.3%,-9.0%,-9.9%,24.6%
COc1ccc(CNC(=O)CN2C(=O)NC(C)(c3cccc4ccccc34)C2=O)cc1OC (stereo not drawn),15.7%,-6.7%,-16.4%,8.8%,8.4%
CN1C(=O)C(CC(=O)Nc2ccc(Cl)cc2)N(Cc2ccco2)C1=S (stereo not drawn),44.7µM*,?,-31.8%,17.8µM*,12.6%
O=C(O)c1csc(-c2ccc(Cl)cc2)n1,56.2µM*,?,-20.5%,-9.4%,-1.6%
O=C(CNS(=O)(=O)c1ccc(C(=O)N2CCCCC2)cc1)N1CCCCC1,-41.6%[12.7 µM],-18.1%,56.2µM*,12.8%,-6.6%
Nc1cc(Cl)ccc1N1CCCCCC1,10µM*,-37.5%,-24.0%,-1.4%,-14.0%
COc1ccc(-n2c(C)cc(-c3cn4cccc(C)c4n3)c2C)cc1,?,39.8µM*,?,6.9%,-11.2%
CC(=O)c1cc(N2CCOCC2)ccc1[N+](=O)[O-],-37.4%,?,-13.1%,10.9%,29.9%
O=C(CSc1nc2ccccc2n1CCc1ccccc1)NC1CC1,?,-5.5%,-11.7%,-8.8%,8.6%
O=C(CSc1nnc2ccc(-c3cccnc3)nn12)Nc1ccc(F)cc1,-7.2%,12.3%,-4.1%,.,32.7%
O=C(NCC(c1ccco1)N1CCCC1)c1ccc(S(=O)(=O)Nc2ccccc2Cl)cc1 (stereo not drawn),16.1%[12.7 µM],0.6%,-26.8%,.,47.0%
C/C(=N\NC(=O)c1ccccc1NC(=O)c1ccc(Cl)cc1)c1ccncc1,2.2%,-5.7%,-8.3%,17.1%,32.0%
CC(=O)Nc1ccc(NS(=O)(=O)c2cc(-c3n[nH]c(=O)c4ccccc34)ccc2C)cc1,-26.5%,79.4µM*,-16.9%,14.1%,3.1%
c1ccc(COc2cccc(CNCc3cccnc3)c2)cc1,?,50.1µM*,?,-7.3%,19.0%
O=c1ccc2ccc(Oc3ccc(Cl)cc3[N+](=O)[O-])cc2o1,31.6µM*,?,?,0.5%,-20.5%
COc1cccc(NC2=Nc3cccc4cccc2c34)c1,?,39.8µM*,44.7µM*,6.6%,-36.2%
O=C(CCN1CCOCC1)NNC(=O)c1ccc(Cl)c([N+](=O)[O-])c1,.,.,-11.0%,.,4.6%
COc1ccc(N2CCN(C(CNC(=O)c3ccc(C)cc3)c3ccc4c(c3)OCO4)CC2)cc1 (stereo not drawn),8.91µM*,20µM*,28.2µM*,.,-18.0%[57 µM]
Cc1ccc([N+](=O)[O-])c(C)[n+]1C,3.55µM*,?,14.1µM*,-25.3%,?
C/C(=N\NC(=O)c1cc(C)nc2ccccc12)c1cccs1,-4.5%,-2.6%,-11.9%,-20.9%,24.9%
COc1ccc(-c2cc(OC(=O)c3ccc(Cl)cc3)c3c(C)oc(C)c3c(=O)c2)cc1,?,39.8µM*,?,.,-0.1%
SMILES,G9a inh,BAZ2B inh,JMJD2A Tudor inh,Sfp PPTase inh,HP1b binding inh
O=S(=O)(Nc1ccc(N2CCOCC2)cc1)c1ccccc1,?,6.0%,-5.0%,6.1%,14.5%
COc1cccc(NC(=O)CSCc2cc(=O)n3ccsc3n2)c1,0.7%,-11.0%[57.1 µM],-1.5%,2.0%,63.5%
O=C(O)c1ccc(/C=N/Nc2ncc(C(F)(F)F)cc2Cl)cc1,31.6µM*,-17.3%,-12.7%,28.2µM*,31.8%
Cc1ccc(NC(=S)Nc2ccc3nc(-c4ccccn4)c(-c4ccccn4)nc3c2)cc1C,7.94µM*,?,?,-18.1%,-23.0%
COc1ccc(CNC(=O)CCc2c[nH]c3ccccc23)cc1,-32.3%,-5.7%,-18.9%,-4.5%,-24.8%
CN(C)CCCN(C(=O)c1ccc(S(=O)(=O)N2CCCC2)cc1)c1nc2ccc(Br)cc2s1,50.1µM*,?,?,-13.4%,14.2%
CCCc1nc2n[nH]c(N)c2c2c1CCCC2,-0.4%,8.1%,-9.3%,16.7%,52.4%
O=C(NNc1c2ccccc2nc2ccccc12)c1cccc(O)c1,?,35.5µM*,44.7µM*,-2.1%,?
C=CCN=C1CC(C)(C)CC(=O)/C1=C(/O)CCC(=O)OC,82.7%[59 µM],2.2%,-5.3%,20.0%,16.2%
Cc1ccc(-c2nnn(CC(=O)N(CC(=O)NC3CCCCC3)c3ccc(F)c(Cl)c3)n2)o1,4.1%[59 µM],-1.7%,-2.9%,27.4%,29.9%
Cc1cc(-c2cn3ccccc3n2)c(C)n1-c1ccccc1,50.1µM*,?,56.2µM*,-10.8%,?
CC[C@H](C)[C@@H]1NC(=O)c2cc([N+](=O)[O-])cc(F)c2NCCCC[C@@H](C(N)=O)NC(=O)[C@H](CC(N)=O)NC1=O,?,-2.3%,-20.4%,6.9%,35.9%
CCCCNC(=O)CNC(=S)N(Cc1ccc(C)cc1)Cc1ccco1,28.2µM*,-37.2%,-33.3%,56.2µM*,-16.0%
COC(=O)CN1C(=O)Nc2ccc(Br)cc2C1c1ccccc1Cl (stereo not drawn),70.8µM*,3.9%,-16.6%,-22.5%,18.5%
Cc1ccc2[nH]c3c(c2c1)CN(C(=O)CN1CCN(Cc2ccc4c(c2)OCO4)CC1)CC3,?,-67.4%,50.1µM*,-17.1%,?
O=C(CN1CCN(c2nc(-c3ccc(F)cc3)cs2)CC1)Nc1ccc2c(c1)OCO2,44.7µM*,?,-26.4%,2.3%,-24.4%
O=C(CC1S/C(=N/N=C/c2ccco2)NC1=O)Nc1ccccc1 (stereo not drawn),46.8%[59 µM],-21.7%,-7.8%,-13.7%,37.3%
Cc1cccc(C)c1NC(=O)NN=C1CCCCC1,9.9%[12.7 µM],-1.0%,-11.7%,-4.0%,24.1%
COc1ccc2[nH]c(=O)c(CN(Cc3ccco3)Cc3nnnn3Cc3ccccc3)cc2c1,50.1µM*,2.2%,-2.9%,56.2µM*,21.1%
COc1ccc(N=Nc2[nH]c3ccc(C)cc3c2O)cc1,11.2µM*,?,4.2%,-16.3%,23.6%
COCCN1C(=O)C(=O)/C(=C(/O)c2cccc(OC)c2)C1c1ccc(C)o1 (stereo not drawn),18.1%[12.7 µM],-30.0%,?,?,42.7%
